# Laboratory results published in PubChem BioAssay (NCATS).
# Inconclusive results are not listed. Values without a mark were called inactive. The source made the active and inactive calls. Calls follow the shape of the dose curve; as a rule, active = well fitted cell-killing curve with a large enough effect; inconclusive = small, poorly fitted or top-dose-only effect, or effect the other way; inactive = no such curve, though single readings can be large or run the other way.
# Tests used:
# [1] = Quantitative High-Throughput drug screen in 47 multiple myeloma cell lines against the NCATS MIPE library collection: MM1R_ATCC cell viability assay (AID 1918981); also: nearly all actives have a fitted effect of over 35% in size
# How it was run: (§1)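 Readout: median RLU from CellTiter-Glo after 5 min at room temperature. Preceding step was 48 h drug treatment of 500 cells/well at 37 °C, 5% CO2, with DMSO-only and media-only control wells.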
# [2] = Quantitative High-Throughput drug screen in 47 multiple myeloma cell lines against the NCATS MIPE library collection: LP1_DSMZ cell viability assay (AID 1918982); also: nearly all actives have a fitted effect of over 35% in size
# How it was run: as §1
# [3] = Quantitative High-Throughput drug screen in 47 multiple myeloma cell lines against the NCATS MIPE library collection: KMS28PE_JCRB cell viability assay (AID 1918983); also: nearly all actives have a fitted effect of over 35% in size
# How it was run: as §1
# [4] = Quantitative High-Throughput drug screen in 47 multiple myeloma cell lines against the NCATS MIPE library collection: KMS34_JCRB cell viability assay (AID 1918985); also: nearly all actives have a fitted effect of over 40% in size
# How it was run: as §1
# [5] = Quantitative High-Throughput drug screen in 47 multiple myeloma cell lines against the NCATS MIPE library collection: OCIMY7_PLB cell viability assay (AID 1918987); conditions: OCI-MY7 myeloma viability, CellTiter-Glo ATP, 48 h; viability (% of DMSO): at 45.8 µM (top of the series); also: nearly all actives have a fitted effect of over 65% in size
# How it was run: as §1
# [6] = Quantitative High-Throughput drug screen in 47 multiple myeloma cell lines against the NCATS MIPE library collection: OPM1_PLB cell viability assay (AID 1918989); also: nearly all actives have a fitted effect of over 40% in size
# How it was run: as §1
# [7] = Quantitative High-Throughput drug screen in 47 multiple myeloma cell lines against the NCATS MIPE library collection: SKMM1_PLB cell viability assay (AID 1919863); conditions: SKMM1 myeloma viability, CellTiter-Glo ATP, 48 h; viability: stronger effect = lower value; also: nearly all actives have a fitted effect of over 35% in size
# How it was run: as §1
# [8] = Quantitative High-Throughput drug screen in 47 multiple myeloma cell lines against the NCATS MIPE library collection: U266_ATCC cell viability assay (AID 1919864); also: nearly all actives have a fitted effect of over 35% in size
# How it was run: as §1
# [9] = Quantitative High-Throughput drug screen in 47 multiple myeloma cell lines against the NCATS MIPE library collection: XG6_PLB cell viability assay (AID 1919865); also: nearly all actives have a fitted effect of over 40% in size
# How it was run: as §1
# [10] = Quantitative High-Throughput drug screen in 47 multiple myeloma cell lines against the NCATS MIPE library collection: XG1_PLB cell viability assay (AID 1919866); also: nearly all actives have a fitted effect of over 35% in size
# How it was run: as §1
# [11] = Quantitative High-Throughput drug screen in 47 multiple myeloma cell lines against the NCATS MIPE library collection: VP6_DJ cell viability assay (AID 1919867); also: nearly all actives have a fitted effect of over 40% in size
# How it was run: as §1
# [12] = Quantitative High-Throughput drug screen in 47 multiple myeloma cell lines against the NCATS MIPE library collection: KMS11_JCRBsus cell viability assay (AID 1919873); also: nearly all actives have a fitted effect of over 50% in size
# How it was run: as §1
# [13] = Quantitative High-Throughput drug screen in 47 multiple myeloma cell lines against the NCATS MIPE library collection: L363_DSMZ cell viability assay (AID 1918984); conditions: L363 myeloma viability, CellTiter-Glo ATP luminescence, 48 h; viability (% of control): at 45.8 µM (top of the series); also: nearly all actives have a fitted effect of over 40% in size
# How it was run: as §1
# [14] = Quantitative High-Throughput drug screen in 47 multiple myeloma cell lines against the NCATS MIPE library collection: UTMC2_PLB cell viability assay (AID 1919868); conditions: CellTiter-Glo ATP luminescence, 48 h; viability (% of DMSO control): at 45.8 µM (top of the series); also: nearly all actives have a fitted effect of over 55% in size
# How it was run: as §1
# [15] = Quantitative High-Throughput drug screen in 47 multiple myeloma cell lines against the NCATS MIPE library collection: PE2_PLB cell viability assay (AID 1919869); also: nearly all actives have a fitted effect of over 35% in size
# How it was run: as §1
# [16] = Quantitative High-Throughput drug screen in 47 multiple myeloma cell lines against the NCATS MIPE library collection: OPM2_DSMZ cell viability assay (AID 1919872); also: nearly all actives have a fitted effect of over 30% in size
# How it was run: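 Myeloma cell lines, 500 cells per well, exposed to MIPE 4.0 library compounds for 48 h at 37C, 5% CO2. Viability from ATP by CellTiter-Glo luminescence; normalised to DMSO (100%) and media-only (0%) wells.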
# [17] = Quantitative High-Throughput drug screen in 47 multiple myeloma cell lines against the NCATS MIPE library collection: PCM6_Riken cell viability assay (AID 1919870); also: nearly all actives have a fitted effect of over 30% in size
# How it was run: as §1
# [18] = Quantitative High-Throughput drug screen in 47 multiple myeloma cell lines against the NCATS MIPE library collection: RPMI8226_ATCC cell viability assay (AID 1919871); also: nearly all actives have a fitted effect of over 30% in size
# How it was run: as §1
# [19] = Quantitative High-Throughput drug screen in 47 multiple myeloma cell lines against the NCATS MIPE library collection: KMS28BM_JCRB cell viability assay (AID 1919874); also: nearly all actives have a fitted effect of over 35% in size
# How it was run: as §1
# [20] = Quantitative High-Throughput drug screen in 47 multiple myeloma cell lines against the NCATS MIPE library collection: OCIMY5_PLB cell viability assay (AID 1918988); also: nearly all actives have a fitted effect of over 65% in size
# How it was run: as §1
# Potency is read from the fitted curve at half-maximal effect.
smiles,measurement,setting,value
Cc1cc(OCCCS(C)(=O)=O)cc(C)c1-c1cccc(COc2ccc3c(c2)OC[C@H]3CC(=O)O)c1,Potency,[1],6.62 µM (active)
same,Potency,[2],16.6 µM (active)
same,Potency,[3],20.9 µM (active)
same,Potency,[4],inactive
same,Potency,[5],18.7 µM (active)
same,Potency,[6],18.7 µM (active)
same,Potency,[7],14.8 µM (active)
same,Potency,[8],inactive
same,Potency,[9],23.5 µM (active)
same,Potency,[10],16.6 µM (active)
same,Potency,[11],2.35 µM (active)
same,Potency,[12],18.7 µM (active)
CNC(=O)c1cc(Oc2ccc(NC(=O)Nc3ccc(Cl)c(C(F)(F)F)c3)c(F)c2)ccn1,Potency,[1],20.9 µM (active)
same,Potency,[2],16.6 µM (active)
same,Potency,[3],20.9 µM (active)
same,Potency,[13],6.62 µM (active)
same,Potency,[6],inactive
same,Potency,[9],0.935 µM (active)
same,Potency,[10],2.64 µM (active)
same,Potency,[11],2.96 µM (active)
same,Potency,[14],3.72 µM (active)
same,Potency,[15],3.32 µM (active)
same,Potency,[16],18.7 µM (active)
same,Potency,[12],14.8 µM (active)
C[C@]12C=CC(=O)C=C1CC[C@@H]1[C@@H]2[C@@H](O)C[C@@]2(C)[C@@H]1CC[C@]2(O)C(=O)CO,Potency,[1],6.62 µM (active)
same,Potency,[2],0.0469 µM (active)
same,Potency,[3],inactive
same,Potency,[4],0.187 µM (active)
same,Potency,[7],1.48 µM (active)
same,Potency,[8],inactive
same,Potency,[10],inactive
same,Potency,[15],inactive
same,Potency,[17],inactive
same,Potency,[18],0.187 µM (active)
same,Potency,[16],inactive
same,Potency,[12],0.0935 µM (active)
CCCCC[C@H](O)C=C[C@H]1[C@H](O)CC(=O)[C@H]1CCCCCCC(=O)O,Potency,[1],inactive
same,Potency,[2],inactive
same,Potency,[3],inactive
same,Potency,[13],inactive
same,Potency,[9],inactive
same,Potency,[10],inactive
same,Potency,[17],inactive
same,Potency,[18],0.105 µM (active)
same,Potency,[16],inactive
same,Potency,[12],inactive
same,Potency,[19],inactive
CC(C)CN(C[C@@H](O)[C@H](Cc1ccccc1)NC(=O)O[C@H]1CO[C@H]2OCC[C@H]21)S(=O)(=O)c1ccc(N)cc1,Potency,[1],1.32 µM (active)
same,Potency,[2],3.72 µM (active)
same,Potency,[3],20.9 µM (active)
same,Potency,[4],inactive
same,Potency,[5],2.96 µM (active)
same,Potency,[20],2.35 µM (active)
same,Potency,[8],1.32 µM (active)
same,Potency,[9],3.72 µM (active)
same,Potency,[10],16.6 µM (active)
same,Potency,[11],8.33 µM (active)
same,Potency,[14],13.2 µM (active)
same,Potency,[15],inactive
same,Potency,[17],4.69 µM (active)
same,Potency,[16],inactive
same,Potency,[12],9.35 µM (active)
COc1cc(C=CC(=O)O)ccc1O,Potency,[1],inactive
same,Potency,[2],inactive
same,Potency,[3],inactive
same,Potency,[4],inactive
same,Potency,[20],inactive
same,viability,[7],124%
same,Potency,[9],inactive
same,Potency,[11],inactive
same,Potency,[17],inactive
same,Potency,[18],inactive
same,Potency,[16],inactive
same,Potency,[12],inactive
C[C@@H](NC(=O)c1ncnc(N)c1Cl)c1ncc(C(=O)Nc2cc(C(F)(F)F)c(Cl)cn2)s1,Potency,[1],18.7 µM (active)
same,Potency,[2],4.69 µM (active)
same,Potency,[3],16.6 µM (active)
same,Potency,[4],4.18 µM (active)
same,Potency,[20],9.35 µM (active)
same,Potency,[7],16.6 µM (active)
same,Potency,[8],26.4 µM (active)
same,Potency,[10],10.5 µM (active)
same,Potency,[11],20.9 µM (active)
same,Potency,[18],13.2 µM (active)
same,Potency,[16],9.35 µM (active)
CCCCC[C@H](O)C=C[C@H]1[C@H](O)CC(=O)[C@H]1CC=CCCCC(=O)O,Potency,[1],inactive
same,Potency,[2],inactive
same,Potency,[3],inactive
same,Potency,[4],0.0148 µM (active)
same,Potency,[8],18.7 µM (active)
same,Potency,[9],20.9 µM (active)
same,Potency,[14],inactive
same,Potency,[15],23.5 µM (active)
same,Potency,[16],inactive
same,Potency,[19],inactive
CC(C)c1c(C(=O)Nc2ccccc2)c(-c2ccccc2)c(-c2ccc(F)cc2)n1CC[C@H](O)C[C@@H](O)CC(=O)O,Potency,[1],10.5 µM (active)
same,Potency,[2],20.9 µM (active)
same,Potency,[3],18.7 µM (active)
same,Potency,[5],4.69 µM (active)
same,Potency,[6],6.62 µM (active)
same,Potency,[7],18.7 µM (active)
same,Potency,[9],18.7 µM (active)
same,Potency,[10],13.2 µM (active)
same,Potency,[15],11.8 µM (active)
same,Potency,[17],16.6 µM (active)
same,Potency,[12],10.5 µM (active)
CC1C(=O)OC2C(O)C34C5CC(C(C)(C)C)C36C(OC(=O)C6O)OC4(C(=O)O5)C12O (configuration not stated),Potency,[1],inactive
same,Potency,[2],inactive
same,Potency,[3],inactive
same,Potency,[4],23.5 µM (active)
same,Potency,[5],inactive
same,Potency,[6],inactive
same,Potency,[7],11.8 µM (active)
same,Potency,[8],inactive
same,Potency,[15],inactive
same,Potency,[18],inactive
same,Potency,[16],inactive
same,Potency,[12],inactive
O=C(NCCCCN1CCOCC1)c1cc2ccccc2o1,Potency,[1],inactive
same,Potency,[2],inactive
same,Potency,[3],inactive
same,Potency,[4],inactive
same,viability,[7],115%
same,Potency,[9],inactive
same,Potency,[10],inactive
same,Potency,[17],inactive
same,Potency,[18],inactive
same,Potency,[16],inactive
same,Potency,[12],inactive
same,Potency,[19],inactive
CC(C)C[C@H](NC(=O)c1cc2ccccc2s1)C(=O)N1CCN(C(=O)[C@H](CO)NS(=O)(=O)c2ccc(Cl)cc2Cl)CC1,Potency,[1],18.7 µM (active)
same,Potency,[2],26.4 µM (active)
same,Potency,[3],23.5 µM (active)
same,Potency,[5],23.5 µM (active)
same,Potency,[20],20.9 µM (active)
same,Potency,[6],20.9 µM (active)
same,Potency,[8],23.5 µM (active)
same,Potency,[11],18.7 µM (active)
same,Potency,[15],23.5 µM (active)
same,Potency,[17],23.5 µM (active)
same,Potency,[12],20.9 µM (active)
same,Potency,[19],20.9 µM (active)
CCCCOCCOc1nc(-c2ccc(C(=O)O)c(F)c2)sc1C,Potency,[1],inactive
same,Potency,[2],inactive
same,Potency,[3],inactive
same,Potency,[13],inactive
same,Potency,[20],14.8 µM (active)
same,viability,[7],118%
same,Potency,[18],10.5 µM (active)
same,Potency,[16],inactive
same,Potency,[12],inactive
same,Potency,[19],inactive
